# In PubChem BioAssay:
# Values without a mark were called inactive. A call without a number means that no potency is given here. For some assays here: Potency and affinity values are given separately. Active and inactive are the calls of the source. Unless noted, no rule for the calls is given here.
# Tests used:
# [1] = antimalarial activity against Dd2 strain (AID 2302;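 active = growth inhibition above 50% at the single 2 µM test dose, taken to imply half-maximal potency below 2 µM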); details: P. falciparum Dd2 in RBCs, LDH growth readout, 72 h; at 2 µM; stronger effect = higher value
# [2] = HepG2 cytotoxicity, primary screen, cytotoxicity control for P. falciparum antimalarial project, cell-based, ATP luminescence (AID 2303;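 active = inhibition above 50%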); details: HepG2 viability, 24-48 h, at 10 µM, stronger effect = higher value
# [3] = target: L-lactate dehydrogenase (Plasmodium falciparum (isolate CDC / Honduras)) (UniProt Q27743); experiment: PfLDH activity inhibition – cell lysate, 3D7 strain, counter-screen for P. falciparum growth inhibition project (AID 2304); details: P. falciparum 3D7 crude extract, LDH APAD/NBT absorbance; at 2 µM; stronger effect = higher value
# [4] = inhibition of 3D7 malaria parasite growth – strain 3D7 (AID 2306); details: P. falciparum 3D7 erythrocytic growth, LDH absorbance, 72 h; at 2 µM; stronger effect = higher value
# [5] = target: Calcium-dependent protein kinase 1 (Plasmodium falciparum (isolate 3D7)) (UniProt P62344); experiment: PfCDPK1 kinase inhibitors, biochemical, TCAMS library (AID 1159585; cut-off not given, nearly all actives have IC50 up to about 0.98 µM;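 also: inhibitors leave more ATP so luminescence rises with inhibition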); details: recombinant PfCDPK1, Kinase-Glo ATP depletion luminescence
# [6] = target: Plasmodium falciparum protein kinase 6 (PK6, PF3D7_1337100) (UniProt Q8IDW1); experiment: PfPK6 kinase inhibitors, biochemical, TCAMS library (AID 1159586); details: recombinant PfPK6, Kinase-Glo ATP depletion luminescence
# [7] = target: Protein kinase 7 (PK7), Plasmodium falciparum 3D7 (PF3D7_0213400) (UniProt Q7YTF7); experiment: inhibition of Plasmodium PK7 catalytic activity – biochemical, TCAMS antimalarial set, Kinase-Glo luminescence (AID 1159587); details: recombinant PfPK7, Kinase-Glo ATP depletion luminescence
# [8] = target: Calcium-dependent protein kinase 4 (Plasmodium falciparum (isolate 3D7)) (UniProt Q8IBS5); experiment: PfCDPK4 kinase inhibitors, biochemical, TCAMS library (AID 1159588; cut-off not given, nearly all actives have IC50 up to about 0.91 µM); details: recombinant PfCDPK4, Kinase-Glo ATP depletion luminescence
# Sequence of Calcium-dependent protein kinase 4 (Plasmodium falciparum (isolate 3D7)) (Q8IBS5 whole entry, looked up): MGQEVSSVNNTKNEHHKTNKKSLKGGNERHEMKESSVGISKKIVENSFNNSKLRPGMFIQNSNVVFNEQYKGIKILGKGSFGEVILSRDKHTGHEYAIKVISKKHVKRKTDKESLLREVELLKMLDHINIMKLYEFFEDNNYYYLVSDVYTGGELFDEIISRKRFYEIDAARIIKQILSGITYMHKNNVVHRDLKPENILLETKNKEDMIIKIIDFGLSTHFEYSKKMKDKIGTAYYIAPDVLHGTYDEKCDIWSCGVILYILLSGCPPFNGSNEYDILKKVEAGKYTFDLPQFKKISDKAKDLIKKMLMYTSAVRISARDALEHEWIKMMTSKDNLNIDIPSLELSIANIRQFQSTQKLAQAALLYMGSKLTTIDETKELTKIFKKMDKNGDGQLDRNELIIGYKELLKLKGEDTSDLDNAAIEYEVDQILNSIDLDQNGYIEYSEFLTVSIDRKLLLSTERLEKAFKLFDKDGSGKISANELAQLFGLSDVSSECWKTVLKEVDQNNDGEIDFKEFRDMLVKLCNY
# Sequence of Calcium-dependent protein kinase 1 (Plasmodium falciparum (isolate 3D7)) (P62344 whole entry, looked up): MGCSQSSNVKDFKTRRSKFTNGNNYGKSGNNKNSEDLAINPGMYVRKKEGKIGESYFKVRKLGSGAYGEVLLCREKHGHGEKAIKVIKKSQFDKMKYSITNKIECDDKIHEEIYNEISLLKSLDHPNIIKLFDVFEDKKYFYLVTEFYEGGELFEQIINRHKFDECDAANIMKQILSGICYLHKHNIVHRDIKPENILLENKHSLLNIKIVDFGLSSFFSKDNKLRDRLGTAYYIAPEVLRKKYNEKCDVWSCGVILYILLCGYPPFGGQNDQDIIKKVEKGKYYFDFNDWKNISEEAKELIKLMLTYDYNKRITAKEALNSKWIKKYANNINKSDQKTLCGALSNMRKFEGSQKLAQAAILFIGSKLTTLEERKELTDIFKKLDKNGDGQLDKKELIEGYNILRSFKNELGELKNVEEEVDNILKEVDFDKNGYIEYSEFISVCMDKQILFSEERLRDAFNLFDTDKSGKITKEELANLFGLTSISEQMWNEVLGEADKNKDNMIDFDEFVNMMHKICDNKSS
# Sequence of Protein kinase 7 (PK7), Plasmodium falciparum 3D7 (PF3D7_0213400) (Q7YTF7 1-343): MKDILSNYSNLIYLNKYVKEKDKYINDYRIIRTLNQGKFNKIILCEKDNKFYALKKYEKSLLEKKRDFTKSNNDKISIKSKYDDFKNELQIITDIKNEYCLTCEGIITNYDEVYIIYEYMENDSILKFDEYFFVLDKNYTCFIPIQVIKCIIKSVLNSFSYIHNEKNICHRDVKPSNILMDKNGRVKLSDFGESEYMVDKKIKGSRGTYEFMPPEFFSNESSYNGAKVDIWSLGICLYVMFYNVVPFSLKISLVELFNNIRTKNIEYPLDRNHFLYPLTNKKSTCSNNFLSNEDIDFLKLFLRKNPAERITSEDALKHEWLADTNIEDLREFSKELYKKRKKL
# Sequence of Plasmodium falciparum protein kinase 6 (PK6, PF3D7_1337100) (Q8IDW1 1-305): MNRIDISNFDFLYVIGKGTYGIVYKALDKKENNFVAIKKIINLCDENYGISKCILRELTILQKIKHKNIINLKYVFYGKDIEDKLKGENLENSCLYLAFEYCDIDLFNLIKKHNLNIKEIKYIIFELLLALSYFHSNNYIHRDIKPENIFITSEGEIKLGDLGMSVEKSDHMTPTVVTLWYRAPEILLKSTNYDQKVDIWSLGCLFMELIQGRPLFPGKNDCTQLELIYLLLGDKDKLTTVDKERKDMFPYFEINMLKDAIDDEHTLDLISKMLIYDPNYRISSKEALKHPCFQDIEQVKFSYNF
# Sequence of L-lactate dehydrogenase (Plasmodium falciparum (isolate CDC / Honduras)) (Q27743 whole entry, looked up): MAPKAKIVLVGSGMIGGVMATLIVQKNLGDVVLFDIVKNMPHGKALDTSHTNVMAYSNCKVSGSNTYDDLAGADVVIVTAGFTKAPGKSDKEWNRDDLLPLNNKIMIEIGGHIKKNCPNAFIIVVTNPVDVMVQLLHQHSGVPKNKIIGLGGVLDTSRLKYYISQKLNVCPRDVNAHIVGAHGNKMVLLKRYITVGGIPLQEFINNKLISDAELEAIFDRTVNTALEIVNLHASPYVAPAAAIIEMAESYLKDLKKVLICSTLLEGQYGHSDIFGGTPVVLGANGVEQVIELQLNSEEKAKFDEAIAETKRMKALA
Structure (SMILES),growth inhibition [1],inhibition [2],inhibition [3],growth inhibition [4],outcome [5],outcome [6],outcome [7],outcome [8]
C[C@H](Cc1ccc(OCCCOc2ccc(C[C@@H](C)NC[C@H](O)c3cccc(Cl)c3)cc2)cc1)NC[C@H](O)c1cccc(Cl)c1,92% (active),99% (active),0%,99% (active),inactive,inactive,inactive,inactive
CCCOc1ccccc1-c1nc2[nH]c3c(c2c(=O)[nH]1)CCN(C)C3,70% (active),8%,-6%,87% (active),inactive,inactive,inactive,inactive
CCC(C)(C)C1CCc2nc(N)nc(N)c2C1 (stereo not given),97% (active),71% (active),4%,95% (active),inactive,inactive,inactive,inactive
O=C(/C=C/c1ccc(C(F)(F)F)cc1)NCCCCCN1CCCN(C(=O)Nc2ccc(Cl)c(C(F)(F)F)c2)CC1,31%,64% (active),4%,99% (active),inactive,inactive,inactive,inactive
O=S(=O)(Nc1cccc(CCN2CCC(N3CCCCC3)CC2)c1)c1ccccc1C(F)(F)F,32%,21%,1%,82% (active),inactive,inactive,inactive,inactive
COc1ccccc1CCN(C)CCN1CCC(NC(=O)c2ccc(-c3ccc(C(F)(F)F)cc3)cc2)CC1,15%,46%,-2%,92% (active),inactive,inactive,inactive,inactive
O=C(/C=C/c1ccc(Cl)c(Cl)c1)N1CCC(C(O)CN2CCC(c3c[nH]c4ccccc34)CC2)CC1 (stereo not given),46%,14%,-4%,99% (active),inactive,inactive,inactive,inactive
CN1C(C)(C)CC(NC(=O)c2ccc(-c3nc4cc(Cl)c(Cl)cc4[nH]3)cc2)CC1(C)C,97% (active),8%,4%,98% (active),inactive,inactive,inactive,inactive
O=C1Nc2cccc3c2C1(CCCN1CCC(c2c[nH]c4cc(C(F)(F)F)ccc24)CC1)CCC3 (stereo not given),37%,91% (active),-2%,89% (active),inactive,inactive,inactive,inactive
CCC(C)(C)c1ccc(N2C(N)=NC(N)=NC2(C)C)cc1,4%,40%,-1%,91% (active),inactive,inactive,inactive,inactive
CS(=O)(=O)c1ccc(CCNCc2ccc(-c3ccc(CN(C(=O)C4CC(=O)c5ccccc54)C4CCN(Cc5ccccc5)CC4)cc3)nc2)cc1 (stereo not given),49%,9%,9%,100% (active),inactive,inactive,inactive,inactive
COc1ccc(Nc2nc(N)c3cc(OC)c(OC)cc3n2)cc1OC,5%,-4%,-7%,99% (active),inactive,inactive,inactive,inactive
CCCN1CCN(c2ccc(NS(=O)(=O)c3ccc(C(=O)Nc4ccc(Cl)cc4)cc3)cc2)CC1,50% (active),4%,-4%,100% (active),inactive,inactive,inactive,inactive
COc1cc(NC(=O)c2sc(-c3ccc(Cl)cc3)cc2NC(=O)CN2CC[C@@H](O)C2)ccc1OCCN1CCCC1,79% (active),56% (active),6%,90% (active),inactive,inactive,inactive,inactive
COc1ccc(CCC(C)N2C[C@@H](N)[C@H](c3cn(C)c4cnccc34)C2)cc1 (stereo not given in full),-4%,5%,-1%,98% (active),inactive,inactive,inactive,inactive
CC(C)CN(c1nc(C(=O)NNC(=O)[C@H](CC2CC2)NC(=O)c2cc3cc(OCCN4CCCCC4)ccc3o2)cs1)C1CC1,98% (active),2%,-4%,97% (active),inactive,inactive,inactive,inactive
O=c1[nH]c2ccc3[nH]cccc3c2c1C=Nc1ccc(Cn2ccnc2)cc1,85% (active),33%,1%,101% (active),inactive,inactive,inactive,inactive
COc1cc(C)nc2ccc(NC(=O)c3ccc(C(=O)Nc4ccc5nc(C)cc(OC)c5c4)cc3)cc12,72% (active),27%,-5%,96% (active),inactive,inactive,inactive,inactive
CN1CCc2cc(Br)c(O)cc2C1Cc1ccccc1Cl (stereo not given),88% (active),2%,-2%,98% (active),inactive,inactive,inactive,inactive
CC(=O)Nc1ncc(C(=O)Nc2cccc(-c3cccc(-c4nc5c(C)cccc5[nH]4)c3)c2)s1,64% (active),15%,4%,94% (active),inactive,inactive,inactive,inactive

Structure (SMILES),growth inhibition [1],inhibition [2],inhibition [3],growth inhibition [4],outcome [5],outcome [6],outcome [7],outcome [8]
O=C(NCCCN1CCC(N2CCCCC2)CC1)c1ccc(N2CCOc3ccccc32)s1,12%,37%,4%,101% (active),inactive,inactive,inactive,inactive
COc1ccc2nccc(N3CCC(O)(CCNCc4ccc5c(n4)NC(=O)CS5)CC3)c2n1,21%,10%,0%,99% (active),inactive,inactive,inactive,inactive
CCOC(=O)C(NC(=O)c1ccc([N+](=O)[O-])o1)C(C)C (stereo not given),8%,-3%,0%,87% (active),inactive,inactive,inactive,inactive
COc1cc(Cc2c(C)nc3nc(N)nc(N)c3c2C)c(Br)c(OC)c1OC,-2%,44%,0%,93% (active),inactive,inactive,inactive,inactive
O=C(NC1CC1)c1ccc(Cn2c(SCc3cccc([N+](=O)[O-])c3)nc3ccccc3c2=O)cc1,65% (active),12%,1%,91% (active),inactive,inactive,inactive,inactive
CN1CCC(NCc2ccc(-c3ccc(Cl)cc3)cc2)CC1,43%,50% (active),6%,99% (active),inactive,inactive,inactive,inactive
O=C(/C=C/c1ccc(Cl)cc1)NCCCCCN1CCN(C(=O)C=Cc2ccc(Cl)c(Cl)c2)CC1,0%,30%,5%,92% (active),inactive,inactive,inactive,inactive
CCOC(=O)N1CCC(NC(=O)c2ccc(C(C)(C)C)cc2OC)CC1,-5%,-7%,0%,88% (active),inactive,inactive,inactive,inactive
COc1ccc(NC(=O)NC2CCN(CCCCCNC(=O)/C=C/c3ccc(Cl)c(Cl)c3)CC2)cc1,1%,5%,0%,96% (active),inactive,inactive,inactive,inactive
CC1CCN(CCCNc2ccc(C(=O)Nc3ccc(C(F)(F)F)cc3)cc2[N+](=O)[O-])CC1,100% (active),62% (active),-3%,101% (active),inactive,inactive,inactive,inactive
COc1ccccc1N1CCN(c2cccc(F)c2C#N)CC1,59% (active),-2%,-2%,85% (active),inactive,inactive,inactive,inactive
Cc1cc(N[C@@H](Cc2ccccc2)C(=O)NCc2cccc(F)c2)nc(NCCc2ccc(F)cc2)n1,69% (active),0%,-2%,99% (active),inactive,inactive,inactive,inactive
CCCCNC(=O)[C@H](CC1CCCCC1)NC(=O)c1ccc(O)c(-c2cccc(C(F)(F)F)c2)c1,86% (active),-8%,0%,98% (active),inactive,inactive,inactive,inactive
Cc1noc(C)c1-c1cccc(CNCc2cccc(-c3ccc(-c4nc5c(C)cccc5[nH]4)s3)c2)c1,75% (active),22%,1%,102% (active),inactive,inactive,inactive,inactive
CC(=O)N(C)C1CCN(Cc2cccc(-c3ccc(-c4nc5ccc(C(F)(F)F)cc5[nH]4)cc3)c2)C1 (stereo not given),94% (active),31%,3%,100% (active),inactive,inactive,inactive,inactive
CCOC(=O)c1ccc(NC(=O)Nc2cccc(-c3ccc(-c4nc5c(C)cccc5[nH]4)s3)c2)cc1,99% (active),44%,4%,100% (active),inactive,inactive,inactive,inactive
CCOc1ccc2c(NN=Cc3cc(OC)c(OC)c(OC)c3)cc(C)nc2c1,99% (active),18%,-4%,101% (active),inactive,inactive,inactive,inactive
Cc1ccc2c(c1)c(C1CCN(C(=O)c3ccc([N+](=O)[O-])o3)CC1)cn2C,76% (active),-6%,-1%,97% (active),inactive,inactive,inactive,inactive
N#Cc1ccc(N2CCN(Cc3ccc(-c4ccc(-c5nc6ccccc6[nH]5)s4)cc3)CC2)nc1,63% (active),17%,2%,99% (active),inactive,inactive,inactive,inactive
CC(=O)Nc1ccc(CNCCc2ccc(NC(=O)c3cc(Cl)cc(Cl)c3)cc2)cc1,31%,10%,-1%,102% (active),inactive,inactive,inactive,inactive
